The values that follow come from paper PMC5700166.

Assay in all cases: protein-binding microarray (PBM); PBM: ~300 nM protein, 6 mM HEPES pH 7.8, 80 mM KCl, 0.5 mM EDTA, 0.5 mM EGTA, 6% glycerol, 35 ng/ul poly-dIdC, 1% milk, 1 h, room temperature; Ap Aiptasia and Nv Nematostella (sea anemones) / Co Capsaspora / Aq Amphimedon (sponge) / Dm Drosophila / Hu human; RHD is the Rel homology domain; high values mean tight binding
Common to all, as to settings: dsDNA, one strand shown

The target in one experiment is T1, GST-Ap-NF-kB RHD (Exaiptasia pallida (Aiptasia), UniProt A0A913YAJ5 2-422).
T1 sequence: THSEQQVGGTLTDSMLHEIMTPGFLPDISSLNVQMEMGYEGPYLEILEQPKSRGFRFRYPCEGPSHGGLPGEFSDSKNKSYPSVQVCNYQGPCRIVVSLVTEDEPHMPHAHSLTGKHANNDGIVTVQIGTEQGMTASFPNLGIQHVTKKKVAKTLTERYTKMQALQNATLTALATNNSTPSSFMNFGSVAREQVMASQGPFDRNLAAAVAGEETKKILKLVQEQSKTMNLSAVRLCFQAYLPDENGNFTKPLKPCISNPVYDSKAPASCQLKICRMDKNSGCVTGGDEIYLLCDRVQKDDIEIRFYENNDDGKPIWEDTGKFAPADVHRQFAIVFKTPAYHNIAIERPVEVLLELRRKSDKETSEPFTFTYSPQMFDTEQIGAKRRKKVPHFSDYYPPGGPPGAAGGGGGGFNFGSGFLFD

For experiment [1], the target named is T2, GST-Nv-NF-kB (Ser allele) (Nematostella vectensis, UniProt A7UNT2 2-411).
T2 sequence: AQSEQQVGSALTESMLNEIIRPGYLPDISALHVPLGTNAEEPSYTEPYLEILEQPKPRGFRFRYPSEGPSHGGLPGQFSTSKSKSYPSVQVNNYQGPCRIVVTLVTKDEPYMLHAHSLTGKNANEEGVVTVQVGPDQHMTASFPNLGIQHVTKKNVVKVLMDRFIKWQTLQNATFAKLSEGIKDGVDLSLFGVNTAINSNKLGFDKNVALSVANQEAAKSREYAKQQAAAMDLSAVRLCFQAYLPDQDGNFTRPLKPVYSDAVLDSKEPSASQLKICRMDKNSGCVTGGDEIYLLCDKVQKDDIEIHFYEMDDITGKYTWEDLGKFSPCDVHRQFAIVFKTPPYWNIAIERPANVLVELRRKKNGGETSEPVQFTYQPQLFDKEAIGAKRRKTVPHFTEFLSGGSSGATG

Another experiment has as its target T3, GST-Co-NF-kB (Capsaspora owczarzaki, UniProt F1ARL5 200-546).
T3 sequence: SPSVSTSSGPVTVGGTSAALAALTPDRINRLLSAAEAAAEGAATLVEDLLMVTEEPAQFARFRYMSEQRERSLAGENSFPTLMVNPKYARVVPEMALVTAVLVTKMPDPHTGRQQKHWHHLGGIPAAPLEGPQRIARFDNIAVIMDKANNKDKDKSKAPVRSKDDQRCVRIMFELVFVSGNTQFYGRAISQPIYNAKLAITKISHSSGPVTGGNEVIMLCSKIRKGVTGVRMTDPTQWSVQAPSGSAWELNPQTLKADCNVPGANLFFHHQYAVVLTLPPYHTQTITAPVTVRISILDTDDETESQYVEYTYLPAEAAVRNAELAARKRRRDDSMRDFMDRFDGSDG

A further experiment has as its target T4, GST-Dm-Relish (Drosophila melanogaster, UniProt Q94527 99-473).
T4 sequence: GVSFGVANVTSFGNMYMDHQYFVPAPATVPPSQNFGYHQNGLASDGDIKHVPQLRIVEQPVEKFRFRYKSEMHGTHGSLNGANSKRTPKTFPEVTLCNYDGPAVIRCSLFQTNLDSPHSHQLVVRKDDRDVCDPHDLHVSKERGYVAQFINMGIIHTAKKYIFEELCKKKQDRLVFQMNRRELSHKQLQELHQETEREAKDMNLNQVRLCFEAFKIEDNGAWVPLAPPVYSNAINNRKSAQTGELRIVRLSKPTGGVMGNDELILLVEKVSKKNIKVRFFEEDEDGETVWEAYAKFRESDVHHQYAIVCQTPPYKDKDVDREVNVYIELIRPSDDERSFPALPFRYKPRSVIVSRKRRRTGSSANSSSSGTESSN

In another experiment the target is T5, GST-Aq-NF-kB (Amphimedon queenslandica, UniProt A9Y5G7 2-389).
T5 sequence: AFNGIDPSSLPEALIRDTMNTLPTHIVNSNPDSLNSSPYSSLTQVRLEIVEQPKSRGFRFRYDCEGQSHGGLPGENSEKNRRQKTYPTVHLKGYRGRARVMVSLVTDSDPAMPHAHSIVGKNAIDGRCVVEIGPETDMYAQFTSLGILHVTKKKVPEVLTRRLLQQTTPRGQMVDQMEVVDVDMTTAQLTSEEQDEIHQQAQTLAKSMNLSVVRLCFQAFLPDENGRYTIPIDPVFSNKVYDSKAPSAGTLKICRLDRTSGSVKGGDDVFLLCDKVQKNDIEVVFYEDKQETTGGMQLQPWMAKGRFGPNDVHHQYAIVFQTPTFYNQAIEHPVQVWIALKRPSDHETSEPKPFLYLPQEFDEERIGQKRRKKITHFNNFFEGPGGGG

In the next experiment the target is GST-Hu-p50 (Homo sapiens, UniProt P19838 7-356).
Sequence of GST-Hu-p50 (P19838 7-356): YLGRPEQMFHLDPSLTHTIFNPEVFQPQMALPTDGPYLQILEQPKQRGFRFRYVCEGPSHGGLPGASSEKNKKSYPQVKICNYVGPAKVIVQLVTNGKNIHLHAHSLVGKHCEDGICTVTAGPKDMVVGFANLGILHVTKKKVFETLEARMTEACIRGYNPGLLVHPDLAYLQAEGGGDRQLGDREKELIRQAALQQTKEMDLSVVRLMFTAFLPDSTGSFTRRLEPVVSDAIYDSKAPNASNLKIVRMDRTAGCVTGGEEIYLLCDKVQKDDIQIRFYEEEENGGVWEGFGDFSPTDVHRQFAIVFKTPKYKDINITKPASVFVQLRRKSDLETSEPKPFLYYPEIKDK
Experiment [2] addresses T6, GST-Nv-NF-kB (Cys allele) (Nematostella vectensis, UniProt E5G601 2-411).
T6 sequence: T2 sequence with R21Q, S66C, N207S, Q215E, A217V, K225E, E268A, E399D

Substitutions are numbered along the chain they refer to.

As for “CCGATTAACATCAGGGGGGGTAATGATGTTAATCGGGTCTTGATTCGCTTGACGCTGCTG”, the binding signal was found to be 4.27 z-score with GST-Ap-NF-kB RHD; 3.94 z-score in experiment [1]; 6.38 z-score with GST-Co-NF-kB; 4.83 z-score with GST-Dm-Relish; 4.38 z-score in the experiment with GST-Aq-NF-kB; 3.7 z-score with GST-Hu-p50.
With “CCGATTAACATCACGGGCTTCCCTGATGTTAATCGGGTCTTGATTCGCTTGACGCTGCTG”, the binding signal in the experiment with GST-Ap-NF-kB RHD came out at 1.85 z-score; in experiment [2], 2 z-score; with GST-Dm-Relish it was 7.65 z-score; with GST-Aq-NF-kB, 4.57 z-score; with GST-Hu-p50, 1.14 z-score.
For “CCGATTAACATCAGGGCCTTTTGTGATGTTAATCGGGTCTTGATTCGCTTGACGCTGCTG”, in that order: 1.85 z-score, 1.14 z-score, 5.05 z-score, 2.46 z-score and 2.05 z-score.
With “CCGATTAACATCAATTCCCCCCGTGATGTTAATCGGGTCTTGATTCGCTTGACGCTGCTG”, the binding signal was 7.28 z-score with GST-Ap-NF-kB RHD; 6.61 z-score in experiment [1]; 8.8 z-score with GST-Co-NF-kB; 5.54 z-score in the experiment with GST-Dm-Relish; 5.76 z-score in the experiment with GST-Aq-NF-kB; 5.76 z-score in the experiment with GST-Hu-p50.
For “CCGATTAACATCAAAAAAACACCTGATGTTAATCGGGTCTTGATTCGCTTGACGCTGCTG”, the binding signal in the experiment with GST-Ap-NF-kB RHD was determined as 3.14 z-score; in experiment [2], 4.03 z-score; with GST-Dm-Relish it was 4.97 z-score; with GST-Aq-NF-kB it was 4.34 z-score; in the experiment with GST-Hu-p50, 6.24 z-score.
Take “CCGATTAACATCAAGGGAATTCCTGATGTTAATCGGGTCTTGATTCGCTTGACGCTGCTG”: the binding signal with GST-Ap-NF-kB RHD came to 7.9 z-score; in experiment [2] it was 8.71 z-score; in the experiment with GST-Co-NF-kB, 3.76 z-score; in the experiment with GST-Dm-Relish, 7.95 z-score; in the experiment with GST-Aq-NF-kB, 8.11 z-score; with GST-Hu-p50, 5.3 z-score.
“CCGATTAACATCAGGGGCTTCCATGATGTTAATCGGGTCTTGATTCGCTTGACGCTGCTG”: the binding signal in the experiment with GST-Ap-NF-kB RHD turned out to be 4.37 z-score; in experiment [2], 4.89 z-score; with GST-Dm-Relish it was 6.97 z-score; with GST-Aq-NF-kB, 5.03 z-score; with GST-Hu-p50, 4.38 z-score.
For “CCGATTAACATCAAAAAATCACCTGATGTTAATCGGGTCTTGATTCGCTTGACGCTGCTG” the same measures were 2.88 z-score, 4.37 z-score, 8.12 z-score, 3.98 z-score and 5.67 z-score.
Regarding “CCGATTAACATCAGGGCACCCCCTGATGTTAATCGGGTCTTGATTCGCTTGACGCTGCTG”, the binding signal with GST-Ap-NF-kB RHD stood at 6.14 z-score; in experiment [2], 4.52 z-score; with GST-Co-NF-kB, 2.4 z-score; with GST-Dm-Relish, 8.28 z-score; in the experiment with GST-Aq-NF-kB, 7.23 z-score; with GST-Hu-p50, 4.75 z-score.
For “CCGATTAACATCAGGACCTTCCCTGATGTTAATCGGGTCTTGATTCGCTTGACGCTGCTG”, the binding signal with GST-Ap-NF-kB RHD was 2.74 z-score; in experiment [2] it was 2.66 z-score; with GST-Dm-Relish it was 1.9 z-score; in the experiment with GST-Aq-NF-kB, 5.89 z-score; with GST-Hu-p50, 1.95 z-score.
As for “CCGATTAACATCAAGGGGGGGACTGATGTTAATCGGGTCTTGATTCGCTTGACGCTGCTG”, the binding signal with GST-Ap-NF-kB RHD turned out to be 6.81 z-score; in experiment [1], 4.24 z-score; with GST-Co-NF-kB, 5.71 z-score; with GST-Dm-Relish, 4.41 z-score; with GST-Aq-NF-kB it was 4.98 z-score; with GST-Hu-p50, 4.74 z-score.
For “CCGATTAACATCAGCCCCGGTGTTGATGTTAATCGGGTCTTGATTCGCTTGACGCTGCTG”, the binding signal with GST-Ap-NF-kB RHD came out at 2.1 z-score; in the experiment with GST-Co-NF-kB, 1.61 z-score; with GST-Aq-NF-kB, 2.37 z-score; in the experiment with GST-Hu-p50, 1.58 z-score.
With “CCGATTAACATCAGGAAATAACCTGATGTTAATCGGGTCTTGATTCGCTTGACGCTGCTG”, the binding signal was 3.04 z-score in experiment [2]; 3.75 z-score in experiment [1]; 3.31 z-score with GST-Dm-Relish; 4.91 z-score with GST-Aq-NF-kB; 5.04 z-score with GST-Hu-p50.
